PubChem BioAssay (EPA / NIEHS)
Records with an inconclusive call do not appear. Where a structure was tested more than once in an assay, its records may differ in their call. The source made the active and inactive calls. Rule for the calls: active = hit-call score of the fitted dose curve at least 0.9, where 1 is the maximum; inconclusive = response in the unintended direction; inactive = score below 0.9.

target: Cellular tumor antigen p53 (Homo sapiens) (UniProt P04637); experiment: TOX21_p53_BLA_p4_ratio: Tox21 HCT-116 p53 Agonism Beta-lactamase Assay, Ratio, Phase 4 (AID 2283601)
Summary of the method: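 Signal is the blue/green (460nm/530nm) ratio of cleaved versus uncleaved CCF4-AM substrate, read after 2 h substrate loading. Cells were HCT116 carrying the p53-responsive beta-lactamase reporter, dosed 16 h at 37C, 5% CO2; CellTiter-Glo measured in parallel.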

Chain of Cellular tumor antigen p53 (Homo sapiens) (P04637 whole entry, looked up): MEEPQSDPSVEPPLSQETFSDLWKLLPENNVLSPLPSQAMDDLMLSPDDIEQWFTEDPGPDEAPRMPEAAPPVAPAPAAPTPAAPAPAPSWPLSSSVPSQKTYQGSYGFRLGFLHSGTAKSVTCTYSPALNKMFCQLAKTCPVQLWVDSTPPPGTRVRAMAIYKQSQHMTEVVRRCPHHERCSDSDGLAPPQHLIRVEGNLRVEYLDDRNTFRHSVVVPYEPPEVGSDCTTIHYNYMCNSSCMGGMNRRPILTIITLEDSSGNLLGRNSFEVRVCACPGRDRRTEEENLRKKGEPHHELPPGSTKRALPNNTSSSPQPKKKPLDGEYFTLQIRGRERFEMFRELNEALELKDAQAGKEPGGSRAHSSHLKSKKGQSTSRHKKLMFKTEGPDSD

| SMILES | AC50 | outcome |
| --- | --- | --- |
| CC(C)(c1ccc(OCC2CO2)cc1)c1ccc(OCC2CO2)cc1 (stereo not given) | 79.4 µM (active) | inactive |
| CC(C)C1CCC(Cc2ccc(Cl)cc2)C1(O)Cn1cncn1 (stereo not given) | 88.7 µM (active) |  |
| Nc1ccc(-c2ccc(N)c(Cl)c2)cc1Cl | 33.6 µM (active) | inactive |
